# Reference: PubChem BioAssay AID1745845 (National Center for Advancing Translational Sciences (NCATS), 2022)
# Among all 360,000 compounds or so, about 2,600 (0.72%) were called active. Not shown: some 5% with an inconclusive outcome. This is one part of a sample in which actives are shown more often than they occur. The call rests on the fitted dose curve; in most records, active means well fitted inhibition curve with a large enough effect; inconclusive means small, poorly fitted or top-dose-only effect; inactive means no such curve, though single readings can be large or run the other way.
# Experiment: Primary qHTS for Inhibitors of ATXN expression; further: nearly all actives have a fitted effect of over 55% in size
# Settings: HEK-293 ATXN2-luciferase reporter, luminescence, 24 h; series mostly up to 57 µM; activity change, negative = inhibition: at the top concentration
# Source text: University of Utah School of Medicine, Salt Lake City, Utah
# Spinocerebellar ataxia type 2 (SCA2) is a multisystem neurodegenerative disease caused by a dominantly acting mutation leading to expansion of a polyQ domain in the ataxin-2 protein (ATXN2). SCA2 patients develop progressive ataxia and later lose function in other neuronal systems. Prominent parkinsonian signs develop in some patients. Like many neurodegenerative disorders, no symptomatic or disease-modifying treatments are known.
# The primary objective of the proposed research is to identify compounds inhibiting ATXN2 expression and to test them for efficacy in SCA2 mouse models. We have developed a cell-based assay paired with an in vivo mouse model using identical luciferase expression constructs. This approach takes advantage of an ATXN2-luciferase transgene, with the luciferase gene flanked by the upstream and downstream portions of the ATXN2 gene. Here we describe a 5-7 dose quantitative high thoroughput screen (qHTS) for compounds lowering ATXN2 expression. We screened the NIH Molecular Libraries Small Molecule Repository (MLSMR) and NCGC's mechanistically annotated (MIPE) and drug repurposing (NPC) collections of compounds for lowering expression of an ATXN2-luciferase reporter in HEK-293 cells. The assay is a multiplexed cell viability assay to ensure target reduction in the absence of cytotoxicity. Secondary qHTS assays included a CMV-luciferase reporter expressed in HEK-293 cells as well as a biochemical assay using recombinant luciferase to detect inhibitors of the reporter enzyme. Compounds that inhibit ATXN2 expression but is not cytotoxic were selected for confirmatory and secondary screens.
# PROTOCOL TABLE (as described by Inglese J, Shamu CE and Guy RK. 2007)
# SEQUENCE No. (e.g., 1, 2, 3, etc.); […] (e.g., Cells, Incubation, Reagent, etc.); VALUE; DESCRIPTION.
# 1; Cells; 4 uL; white, solid bottom, 1536-well Greiner assay plate.
# 2; Incubation; 2 hr; 37 degree C in 5% humidified CO2.
# 3; Compounds; 23 nL; Kalypsis pintool (Wako USA) equipped with a 1536-well pin head.
# 4; Incubation; 24 hr; 37 degree C in 5% humidified CO2.
# 5; Reagent; 1 uL; Gly-Phe-7-Amino-4-trifluoromethylcoumarin.
# 6; Incubation; 30 min; 37 degree C in 5% humidified CO2.
# 7; Detection; Fluorescence; ViewLux plate reader (PerkinElmer).
# 8; Reagent; 3 uL; SteadyGlo luciferase solution (Promega).
# 9; Incubation; 5 min; room temperature.
# 10; Detection; Luminescence; ViewLux plate reader (PerkinElmer).
# NOTES (numbers refer to Sequence numbers above)
# 1. S2 cells expressing ATXN2-luciferase reporter were suspended in phenol-red free DMEM and dispensed in assay plates using a Multidrop Combi dispenser (Thermo Fisher Scientific).
# 2. Assay plates were incubated. Evaporation was prevented by covering assay plates with metal lids containing holes to allow gas diffusion.
# 3. Compounds were added in a dose response manner with the final concentrations of 57, 11.4, 2.28, 0.46, 0.091, 0.018, 0.0037 uM. Vehicle-only plates, with DMSO being pin-transferred to columns 5-48, were inserted uniformly at the beginning and the end of each library to monitor and record any shifts in assay performance.
# 5. 125 uM Gly-Phe-7-Amino-4-trifluoromethylcoumarin (MP Biomedicals) working concentration was used at a final concentration of 25 uM.
# 7. To assess cell viability; the assay plates were read using the ViewLux high-throughput CCD imager (PerkinElmer), wherein single end-point fluorescence measurement was acquired (excitation 405/10; emission 540/25 nm).
# 8. Detection reagent SteadyGlo Luciferase (Promega) was added to the assay plate.
# 10. Luminescence is then measured on the ViewLux imager equipped with a clear emission filter using a 2 sec exposure. All screening operations were performed on a fully integrated robotic system (Kalypsys) containing one RX-130 and two RX-90 anthropomorphic robotic arms (Staubli).
# […]
# On the % scale 0 is the no-effect control and ±100 the full control effect; potency means the concentration at half of the fitted maximal effect.
Compound,Potency,"activity change, negative = inhibition"
c1ccc2c(c1)C(=NC1CCCCC1)NC2=NC1CCCCC1,28.2 µM (active),–
OCCC#Cc1ccc(N2C(c3ccsc3)=Cc3ccc(F)cc3C2c2c[nH]c3ccccc23)cc1 (stereo not given),–,-24.8% (inactive)
Cc1cc(Nc2cc(CN3CCOCC3)c3nc(C)c(Cc4ccc(Cl)cc4F)n3n2)n[nH]1,19.3 µM (active),–
COC(=O)Nc1nc2ccc(C(=O)C3CC3)cc2[nH]1,–,0.457% (inactive)
Cc1cn(C)c(CC(=O)NCc2ccc(Cl)cc2)c1C(=O)O,–,12.4% (inactive)
Cc1cc(N/C=C\C(=O)c2ccc(Cl)c(Cl)c2)no1,–,19% (inactive)
CCOC(=O)c1cc2c(=O)n3ccccc3nc2n(Cc2ccco2)c1=NC(=O)c1ccc(F)cc1,–,3.51% (inactive)
O=C(NCc1ccc(F)cc1)c1ccc2nc(N3CCCCC3)sc2c1,–,8.82% (inactive)
Cc1nn(-c2ccc(F)cc2)c(-n2cccc2)c1C(=O)N1CCN(c2ccccc2)CC1,–,-12.5% (inactive)
O=C(CSc1ncn[nH]1)Nc1ccc(Br)cc1Br,–,20.4% (inactive)
Cc1cc(C(C)(C)C)cc(C)c1N,–,-8.09% (inactive)
O=c1c2ccccc2ncn1/N=C/c1ccccc1,–,8.36% (inactive)
CCOc1ccc(CNC(=O)c2cccc(Nc3nc4ccccc4n4nnnc34)c2)cc1OC,–,13.1% (inactive)
Cc1cc(C(=O)COC(=O)CCCN2C(=O)c3ccccc3C2=O)c(C)n1C,–,10.3% (inactive)
Cc1ccc(C)c(N2CCN(C(=O)CCc3nc4ccccc4[nH]3)CC2)c1,–,-22.2% (inactive)
COCC(C)NS(=O)(=O)c1ccc(N2CCCCS2(=O)=O)cc1 (stereo not given),–,-1% (inactive)
O=C1c2c(O)cccc2[C@@H]([C@@H]2O[C@H](CO)[C@@H](O)[C@H](O)[C@H]2O)c2cc(CO)cc(O)c21,–,10.2% (inactive)
CO[C@@H]1[C@@H](O)[C@H](O)[C@@H](n2c3c(Cl)cccc3c3c4c(c5c6cccc(Cl)c6[nH]c5c32)C(=O)NC4=O)O[C@@H]1CO,0.273 µM (active),–
Cc1ccc(S(=O)(=O)c2nnn3c2nc(N2CCN(c4ccccc4F)CC2)c2cc(Cl)ccc23)cc1C,–,4.45% (inactive)
Cc1cc(Nc2cccc(C(F)(F)F)c2)nc2ccc(NC(=O)c3ccc(=O)[nH]c3)cc12,–,-12.6% (inactive)
O=C(NC1CCCCC1)c1ccc(Cn2c(SCc3ccccc3)nc3cccnc32)cc1,–,6.62% (inactive)
C=C1C(=CC=C2CCC[C@]3(C)[C@@H]([C@H](C)C=C[C@H](C)C(C)C)CC[C@@H]23)C[C@@H](O)C[C@@H]1O,–,104% (inactive)
COc1ccccc1-n1nnnc1SCC(=O)NC(=O)Cc1ccccc1,–,1.79% (inactive)
O=C(Nc1ccccc1Cl)/C(Cl)=C(\Cl)S(=O)c1ccccc1 (stereo not given),3.55 µM (active),–
CSc1ncnc2c1ncn2CC(=O)C1CCC2C3CCC4=CC(=O)CCC4(C)C3CCC12C (stereo not given),22.4 µM (active),–

Compound,Potency,"activity change, negative = inhibition"
COC1C(CO)OC(n2cnc3c(=S)nc(N)[nH]c32)C1O (stereo not given),–,-17% (inactive)
COc1ccc(C(O)c2nc(-c3ccc(OC)nc3)cs2)cc1 (stereo not given),–,5.41% (inactive)
O=C(NC1=CC(=O)c2ccccc2C1=O)c1ccccc1,7.94 µM (active),–
CCOC(=O)C1CCN(c2nc3c(S(=O)(=O)c4ccc(CC)cc4)nnn3c3ccc(Cl)cc23)CC1,–,7.33% (inactive)
CC(C)c1ccc(NC(=O)c2ccc(Cn3nc(N4CCN(c5ccccc5)CC4)ccc3=O)o2)cc1,–,0.267% (inactive)
Cn1c(=O)c(C(=O)O)nn(-c2ccccc2)c1=O,–,13.3% (inactive)
COc1ccc(C(=O)NC2=NCCS2)c(OC)c1,–,-24.2% (inactive)
CC(C)Cn1c(C2CC(=O)N(c3ccccc3Cl)C2)nc2ccccc21 (stereo not given),–,0.8% (inactive)
COc1ccc(C(=O)/C=C/Nc2ccccn2)cc1,8.91 µM (active),–
CC(C)(C)c1ccc(Oc2ccc(N)cc2)cc1,2.82 µM (active),–
COc1cc(C(CCN2CCN(c3ccccc3)CC2)c2c(OC)cc(OC)c3ccc(=O)oc23)cc(OC)c1OC (stereo not given),inactive,–
Cc1cccc(C)c1NC(=O)c1ccc(N)cc1,–,9.21% (inactive)
COc1ccccc1CNC(=O)NCc1noc2ccc(C)cc12,–,-5.43% (inactive)
O=C(OCCN1CCOCC1)c1cccnc1Nc1cccc(C(F)(F)F)c1,–,-16.6% (inactive)
CN1CCC[C@@H]1CCO[C@](C)(c1ccccc1)c1ccc(Cl)cc1,25.1 µM (active),–
CNN/C(N=Cc1ccc([N+](=O)[O-])s1)=N\S(=O)(=O)c1cc(C)c(Cl)cc1SCc1ccccc1,–,4.25% (inactive)
CCCC(C(=O)OCCN(CC)CC)(c1ccccc1)c1ccccc1,31.6 µM (active),–
Oc1c(Cl)cc(Cl)c(Cl)c1Cc1c(O)c(Cl)cc(Cl)c1Cl,28.2 µM (active),–
CCCOc1ccc(C(=O)C(CCC(CNCC)C(=O)c2ccc(OCCC)cc2)CNCC)cc1 (stereo not given),17.8 µM (active),–
CC(C(C)N1CC(=O)NC(=O)C1)N1CC(=O)NC(=O)C1 (stereo not given),–,-9.63% (inactive)
O=C(CSc1oc(-c2ccco2)nc1S(=O)(=O)c1ccc(Cl)cc1)c1ccccc1,–,-10.6% (inactive)
COc1ccc(CCNC(=O)CCc2ccccc2O)cc1OC,–,-8.28% (inactive)
C[C@@H]1CCC[C@H](C)N1CCCC(O)(c1ccccc1)c1ccccn1 (stereo not given in full),–,-0.369% (inactive)
COc1c(C)cc(C(O)c2ncc(-c3cccc(C(F)(F)F)c3)[nH]2)cc1C (stereo not given),–,-29.7% (inactive)
O=C(N/N=C/c1ccccn1)C12CC3CC(CC(C3)C1)C2,–,-2.2% (inactive)
